Hits are enriched below; roughly 7.6% of the tested compounds scored in any of these assays.
Cy5 interf NS3h: enhances or quenches Cy5 fluorescence in NS3h assay. Cy5-dT15 DNA with NS3h, fluorescence interference; actives lie on both sides; signal over control mean, under 1 quenches. fluorescence interference ratio at 100 µM. 16,000 compounds, 6% hits;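 active = compound fluorescence over control fluorescence at most 0.8, a quencher, or at least a set upper limit, an enhancer; inactive = ratio between 0.8 and the set upper limit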
HCV NS3h FP: blocks HCV NS3 helicase binding to DNA; NS3h Cy5-dT15 DNA binding, fluorescence polarization; inhibition, % at 100 µM; 16,000 compounds, 1.6% hits; AID 687043;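 active = inhibition above the average over every tested compound plus 3 SD, cut at about 40% in these data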
* = called active by the depositor.

SMILES | Cy5 interf NS3h | HCV NS3h FP
CC(C)(C)NC(=O)c1nn2c(C(F)(F)F)cc(-c3ccccc3)nc2c1Br | 0.636* | 5.9
O=C(Nc1ccccc1Cl)c1cncc(Br)c1 | 1.02 | -2.5
Cc1ccc(C)c(Nc2nc3c(s2)CCCC3)c1 | 0.782* | 15.5
COc1ccc(/C=C/C(=O)NCC2CCCO2)cc1Br (stereo not drawn) | 1.06 | 3.8
O=C(CCN1C(=O)/C(=C/c2cccs2)SC1=S)Nc1ccc(F)cc1 | 1.05 | 2.9
Cc1cc(Cl)ccc1NC(=O)c1cccc([N+](=O)[O-])c1 | 1.04 | 12.9
O=C(NC(=S)N1CCCCCC1)c1cccnc1 | 1.02 | 5.0
Cc1nc2sc3c(c2c(=O)n1-n1cccc1)CCCC3 | 0.959 | 13.0
COc1ccc(/C=C(\C#N)c2ccc(Cl)cc2)c(OC)c1 | 1.02 | 14.5
O=C1C2C3C=CC(CC3)C2C(=O)N1/N=C\c1cc([N+](=O)[O-])cc(Br)c1O (stereo not drawn) | 0.682* | 9.6
COc1ccc(/C=C2/SC(=S)N(Cc3ccccc3)C2=O)c2ccccc12 | 1.13 | 10.0
COc1ccc(CN2CCN(S(=O)(=O)c3ccc(C)cc3)CC2)cc1OCc1ccccc1 | 0.742* | 9.6
CCN(CC)c1ccc(NC(=O)CCN2C(=O)c3ccccc3C2=O)cc1 | 0.601* | 2.2
O=C(Cc1ccccc1)Nc1ccc(C(=O)Nc2nccs2)cc1 | 0.677* | 21.3
O=C(Nc1cccc(Cl)c1Cl)c1cc2nc(-c3ccc([N+](=O)[O-])cc3)cc(C(F)(F)F)n2n1 | 0.785* | 9.6
Nc1nnc(SCc2ccc([N+](=O)[O-])cc2)s1 | 0.719* | 11.4
COc1cc(CC(=O)O)c([N+](=O)[O-])cc1OC | 0.653* | -3.4
CC1CC(=O)NN=C1c1ccc(Cl)c([N+](=O)[O-])c1 (stereo not drawn) | 1.07 | 4.6
CCOc1ccc(C(=O)Nc2ccccc2C(=O)O)cc1 | 1.1 | 3.1
Cc1cc2c(cc1Br)NC(=O)C2=O | 0.76* | 15.0
COc1ccc(OC)c(C2Nc3ccccc3NC3=C2C(=O)CC(c2ccc(Cl)cc2)C3)c1 (stereo not drawn) | 0.974 | 3.3
Cc1ccc(NC(=O)c2ccc(Oc3ccc([N+](=O)[O-])cc3)cc2)cc1C | 0.947 | 5.0
COC(=O)C(NC(=O)c1ccccc1Br)C(C)C (stereo not drawn) | 1.01 | 6.3
Cc1ccc(-c2cc(C(F)(F)F)n3nc(C(=O)OC(C)C)cc3n2)cc1 | 0.98 | 3.8
Cc1cc(=O)[nH]c(Nc2nc(C)c3cccc(C)c3n2)n1 | 1.11 | 35.9
SMILES | Cy5 interf NS3h | HCV NS3h FP
O=c1/c(=C/c2ccc(-c3ccccc3Cl)o2)sc2nc3ccccc3n12 | 1.03 | 6.8
Cc1ccc2nc(-c3ccc(NC(=O)/C=C\C(=O)O)cc3)sc2c1 | 0.881 | 5.8
CCOc1ccc(NC(=S)NC(=O)c2ccccc2)c([N+](=O)[O-])c1 | 1.04 | 8.6
Cc1ccc2c(c1)c(-c1ccccc1)c(-c1ccccc1)n2CC(O)CN1C(=O)CSC1=O (stereo not drawn) | 0.99 | 7.5
COC(=O)C(=C/C=C/C=C/N(C)C)C(=O)OC | 0.998 | 13.2
Cc1ccc(-c2cc(NC(=O)c3ccc(F)cc3)n[nH]2)cc1 | 1.01 | 12.9
COC(=O)c1ccc(-n2c(C)cc(C=C3C(=O)N(C)C(=O)N(C)C3=O)c2C)cc1 | 0.797* | 15.9
CC(CCc1ccccc1)Nc1cc(N2CCN(S(=O)(=O)c3ccccc3)CC2)ccc1[N+](=O)[O-] (stereo not drawn) | 0.952 | 11.1
CCCC(=O)NC(c1cccc([N+](=O)[O-])c1)c1c(O)ccc2ccccc12 (stereo not drawn) | 0.997 | 15.3
CC(=O)Nc1ccc(S(=O)(=O)N/N=C\c2ccc[nH]2)cc1 | 1.1 | 2.3
Cc1c(OCc2ccc(C(=O)O)cc2)ccc2c3c(c(=O)oc12)CCC3 | 1.13 | 8.2
O=C(/C=C/c1ccccc1)NC(CCC(=O)OCc1ccccc1)C(=O)OCc1ccccc1 (stereo not drawn) | 1.02 | 7.0
CC(=O)Oc1ccccc1N1C(=O)c2cccc([N+](=O)[O-])c2C1=O | 1.1 | -0.3
CC(=O)Nc1ccc(S(=O)(=O)NC(c2ccccc2)c2ccccc2)cc1 | 1.12 | 12.4
COc1cc(C=C2C(=O)NC(=O)NC2=O)ccc1OCCC(C)C | 0.8* | 24.0
O=C1C=CC(=NS(=O)(=O)c2ccc(Cl)cc2)C=C1 | 0.962 | 19.3
O=C(Cc1cccc2c(S(=O)O)cccc12)NC(c1ccccc1)c1ccccc1 | 1.05 | 8.2
COc1cc(/C=N\N2C(=O)CSC2=S)ccc1OCCOc1ccc(C(C)(C)C)cc1 | 1.11 | 10.9
O=C(Nc1cccc(C(F)(F)F)c1)c1nn2c(c1Br)NC(c1cccs1)CC2C(F)(F)F (stereo not drawn) | 1.05 | 11.7
O=[N+]([O-])c1cc(NS(=O)(=O)Cc2ccccc2)ccc1F | 0.633* | -2.5
C=CCc1ccccc1OCCOc1c(Br)cc(/C=C2/SC(=S)N(C)C2=O)cc1OC | 1.02 | -1.3
CC(CNC(=O)c1cccs1)c1ccccc1 (stereo not drawn) | 0.995 | -1.6
CCc1c(C#N)c(N)nc(SCC(=O)c2ccc(C)cc2)c1C#N | 1.01 | 7.9
CC(COc1ccccc1)NC(=O)c1nn2c(C(F)(F)F)cc(-c3ccccc3)nc2c1Br (stereo not drawn) | 0.63* | 9.6
CCOc1cc(/C=C2\SC(=S)N(c3ccccc3)C2=O)ccc1OC(=O)c1cccc([N+](=O)[O-])c1 | 1.09 | 1.9
SMILES | Cy5 interf NS3h | HCV NS3h FP
CN(C)c1ccc(/C=C2\C(=O)c3cccc([N+](=O)[O-])c3C2=O)cc1 | 0.941 | 48.9*
CCOc1ccc(NC(=O)c2ccc(S(=O)(=O)N(C)C)cc2)c([N+](=O)[O-])c1 | 0.572* | 16.1
COc1ccc(Cl)cc1NC(=O)CSCc1cccc(Br)c1 | 0.905 | 10.2
O=C(NC(c1ccccc1)c1ccccc1)C1CC1c1ccccc1 (stereo not drawn) | 0.683* | 14.2
CCOC(=O)C1=C(c2ccccc2)OC(N)=C(C#N)C1c1cccc(OC)c1 (stereo not drawn) | 1.02 | 8.4
COc1cc(/C=C2\NC(=S)NC2=O)c([N+](=O)[O-])cc1OC | 0.506* | -19.9
CCC1=NN(C(=O)c2cccc(C)c2O)C(O)(c2ccc(Br)cc2)C1 (stereo not drawn) | 0.774* | -5.5
O=C(Nc1ccc(F)cc1F)c1nn2c(c1Cl)NC(c1cccs1)CC2C(F)(F)F (stereo not drawn) | 0.742* | 11.5
O=C(Nc1cc(-c2ccc(F)cc2)[nH]n1)c1cccs1 | 0.995 | 5.8
CCN1/C(=C/C=Nc2ccccc2)Oc2ccccc21 | 0.889 | 2.6

High-throughput results as filed in PubChem.
